We go through 109 sequences from the supplement of paper PMC3334620.

In all, about 33,000 sequences were measured (“E-score (-0.5 to 0.5)”: median about -0.015, highest 2% from about 0.3 on). This excerpt belongs to a sample that is enriched for the highest values.

This test has as its target T1, Abf1 (UniProt P14164).
T1 sequence: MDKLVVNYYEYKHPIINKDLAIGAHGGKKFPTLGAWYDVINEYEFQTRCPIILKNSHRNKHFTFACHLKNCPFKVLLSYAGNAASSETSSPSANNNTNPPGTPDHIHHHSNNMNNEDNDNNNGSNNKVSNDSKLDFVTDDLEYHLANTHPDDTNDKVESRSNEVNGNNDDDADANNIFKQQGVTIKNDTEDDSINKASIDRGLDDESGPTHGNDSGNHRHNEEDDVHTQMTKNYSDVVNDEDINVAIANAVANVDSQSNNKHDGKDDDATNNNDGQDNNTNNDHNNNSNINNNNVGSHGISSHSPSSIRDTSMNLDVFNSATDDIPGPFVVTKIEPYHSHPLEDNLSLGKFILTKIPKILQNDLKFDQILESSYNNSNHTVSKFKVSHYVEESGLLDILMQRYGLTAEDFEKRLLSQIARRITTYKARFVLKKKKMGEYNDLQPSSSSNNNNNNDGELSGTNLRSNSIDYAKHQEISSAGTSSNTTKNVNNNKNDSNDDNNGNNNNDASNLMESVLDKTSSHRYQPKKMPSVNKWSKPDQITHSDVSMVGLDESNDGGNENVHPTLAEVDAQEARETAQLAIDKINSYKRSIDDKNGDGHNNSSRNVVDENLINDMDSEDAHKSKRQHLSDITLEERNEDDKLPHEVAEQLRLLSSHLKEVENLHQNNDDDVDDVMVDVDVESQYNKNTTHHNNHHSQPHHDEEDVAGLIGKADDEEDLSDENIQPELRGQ
In words: PBM E-score (8-mer binding enrichment) (E-score (-0.5 to 0.5)); higher = stronger / more preferred TF binding. As to conditions: protein concentration: 200 nM; construct: GST-full length. The method in brief: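 For each ungapped eight-base word taken together with its reverse complement, the Universal PBM Analysis Suite assigned an E-score. Binding data came from GST-tagged yeast transcription factors, applied at about 100-200 nM, on universal all-10-mer Agilent arrays made double-stranded by primer extension. Fluorescent anti-GST marked bound protein, and scans were normalised with masliner.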
As for CCGCCGTA, the “PBM E-score” value was 0.0615.
The same measure for AAATTCGG: 0.0545; for AATGCTCC: -0.223; for GCAAACGC: 0.00943.
Take CTCACGTC: the “PBM E-score” value was 0.0288.
Turning to GACAGGAA, the “PBM E-score” value was determined as 0.0498.
As to AGACGAAG, the “PBM E-score” value came to 0.135.
ACCGTTTC: the “PBM E-score” value is 0.0554.
Consider AAGAGGAA, for which the “PBM E-score” value was -0.0719.
Regarding GCCGAAAC, the “PBM E-score” value was -0.0478.
Regarding GTGACAAC, the “PBM E-score” value is 0.375.
In the case of CGTATTTC, the “PBM E-score” value came out at 0.316.
Take GCGAAAGA: the “PBM E-score” value was determined as -0.024.
As for CATGGCGG, the “PBM E-score” value is -0.0941.
Regarding GATATCGC, the “PBM E-score” value was determined as 0.341.
As to GTCTAAAC, the “PBM E-score” value came out at 0.00585.
In the case of ACGAAAGG, the “PBM E-score” value was 0.276.
Regarding ACTGACAT, the “PBM E-score” value turned out to be 0.0708.
The same measure for ATCGCGAG: 0.138; for GGCAAAAC: -0.0611.
Take ATAAGTGG: the “PBM E-score” value was 0.126.
Take GTATGAGA: the “PBM E-score” value stood at 0.145.
With GGGTTATA, the “PBM E-score” value was -0.105.
With AGGTACGA, the “PBM E-score” value amounted to 0.0832.
As for ATTATACG, the “PBM E-score” value is 0.331.
As for CCCACGAG, the “PBM E-score” value is 0.0399.
The same measure for CGTGACCA: 0.0961; for AATACGGT: 0.194; for CACGTCTA: 0.166.
Under GAGTGTCC stands -0.0553.
With CTAAGCGA, the “PBM E-score” value was found to be -0.0187.
As to ACGACGGC, the “PBM E-score” value was 0.164.
With CGTACGCC, the “PBM E-score” value worked out at 0.155.
With GCGATAAA, the “PBM E-score” value worked out at 0.241.
Take CCGGATGA: the “PBM E-score” value worked out at -0.024.
CCGTGCAA: the “PBM E-score” value worked out at 0.334.
The same measure for AGTATTTA: 0.152; for GTTGACAA: 0.16.
Regarding AACGGCGT, the “PBM E-score” value was 0.227.
Under GGTGACTA stands 0.149; under CATTCGTA, 0.308; under TCATATCA, 0.315.
In the case of ACCCGGAG, the “PBM E-score” value worked out at -0.0473.
Regarding AGGTCCAC, the “PBM E-score” value was -0.0594.
In the case of GGTCGTGA, the “PBM E-score” value came to 0.195.
For GCGTGGCA, the “PBM E-score” value worked out at -0.0717.
GTAGATCA: the “PBM E-score” value came to 0.319.
For CGGACGAA, the “PBM E-score” value amounted to 0.35.
As to CGTGGTTC, the “PBM E-score” value worked out at 0.0193.
CTGAATCA: the “PBM E-score” value is -0.0743.
The same measure for TCTACGAA: 0.301; for TGCAACCA: -0.0685.
Take CGCGGGAC: the “PBM E-score” value is -0.172.
Under AACTAATA stands 0.306; under CATCGTCC, 0.137; under AAATATCA, 0.376.
The same measure for ACGCTAGT: 0.043; for AGACACGA: 0.083; for CACTGCAA: 0.0215.
Under CCTACGAA stands 0.253; under ATTCGGTC, 0.0175; under AGCGCCAG, -0.0266.
Turning to TAATATGA, the “PBM E-score” value stood at 0.261.
As for AGATGATC, the “PBM E-score” value is 0.176.
Take AAACGAAA: the “PBM E-score” value is 0.159.
The same measure for AGATCACG: 0.35; for AAAACGAC: 0.323.
The same measure for GAGTTGTA: 0.0502.
Consider ATCGCGAA, for which the “PBM E-score” value came out at 0.199.
AGGATCTC: the “PBM E-score” value is -0.0704.
For the sequence TACGAATA, the “PBM E-score” value turned out to be 0.25.
Take ATCGTACA: the “PBM E-score” value was determined as 0.34.
As for ATCGTACC, the “PBM E-score” value was 0.0609.
With AATTCCGT, the “PBM E-score” value is 0.115.
For the sequence GACGAGTC, the “PBM E-score” value is 0.241.
In the case of CAGACCTC, the “PBM E-score” value is 0.00051.
Under CGGAGTCA stands -0.111; under CGTACGTA, 0.266; under AGGACATG, -0.0301.
Regarding CTGCCCTA, the “PBM E-score” value is -0.132.
For GGTCGACA, the “PBM E-score” value was -0.106.
Regarding TGATCACA, the “PBM E-score” value was 0.292.
On to ATCATGTC, for which the “PBM E-score” value turned out to be 0.356.
Under ATGTGATG stands 0.0498.
Take GGATATAA: the “PBM E-score” value was found to be 0.298.
Turning to CGTATTGA, the “PBM E-score” value worked out at 0.307.
Turning to ACATCACG, the “PBM E-score” value was 0.231.
For CCGTGATA, the “PBM E-score” value came out at 0.283.
Regarding ATGACACA, the “PBM E-score” value was 0.266.
Regarding CGAGAGAA, the “PBM E-score” value was 0.0467.
In the case of AGTGTGGA, the “PBM E-score” value amounted to -0.0464.
With AACACTAC, the “PBM E-score” value worked out at -0.0369.
As for ATCTGAAG, the “PBM E-score” value amounted to -0.1.
As for CAACCTCA, the “PBM E-score” value is -0.0877.
The same measure for ACACGTCA: 0.151; for GAACGCGA: -0.146.
Consider CCGTCGTA, for which the “PBM E-score” value was 0.282.
For the sequence CAATATTG, the “PBM E-score” value is 0.0635.
On to ACATGATG, for which the “PBM E-score” value came to 0.119.
The same measure for AGGGCTTC: 0.0312; for CCATCGCA: -0.0576.
In the case of GTAAGTGA, the “PBM E-score” value is 0.208.
Under GTCACTGA stands 0.253; under ACATTGAA, 0.0551.
CATCATGC: the “PBM E-score” value came out at 0.128.
Turning to CGTACGCA, the “PBM E-score” value stood at 0.217.
The same measure for GTTGGTCA: 0.221; for GATAATAA: 0.24.
In the case of CAAATCAC, the “PBM E-score” value was determined as 0.19.
